# High-throughput results from PubChem BioAssay.
# ssDAF12 agonist – S. stercoralis DAF-12 nuclear receptor activators, primary screen, cell-based, luminescence, HEK293, GRIP1 co-expression, lit1-tk-luc | activation, % at 6.8 µM | Nuclear hormone receptor DAF-12 (Strongyloides stercoralis) | HEK293 ssDAF-12/GRIP1 lit1-tk-luc reporter; % of 3 µM dafachronic acid response | 370,000 compounds, 1% hits;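 active = activation above the mean over all tested compounds plus 3 SD, cut at about 0.9% in these data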;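 also: 0% = DMSO-only wells and 100% = 3 µM delta7-dafachronic acid wells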
# DAX1 inh-1 – DAX1 (NR0B1) inhibitors, primary screen, cell-based, HEK293, Gal4-DAX1, luciferase luminescence. HEK293 Gal4-DAX1 luciferase reporter. 340,000 compounds, 0.99% hits. inhibition, % at 6.75 µM. Nuclear receptor subfamily 0 group B member 1 (Homo sapiens), P51843;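 active = inhibition above the mean over all tested compounds plus 3 SD, cut at about 4.2% in these data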;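 also: 0% = DAX1-transfected cells with DMSO and 100% = empty-vector control cells with DMSO; inhibition shows as a rise in luminescence from relieved DAX1 repression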
# Target sequence (P51843 207-470 limits assumed): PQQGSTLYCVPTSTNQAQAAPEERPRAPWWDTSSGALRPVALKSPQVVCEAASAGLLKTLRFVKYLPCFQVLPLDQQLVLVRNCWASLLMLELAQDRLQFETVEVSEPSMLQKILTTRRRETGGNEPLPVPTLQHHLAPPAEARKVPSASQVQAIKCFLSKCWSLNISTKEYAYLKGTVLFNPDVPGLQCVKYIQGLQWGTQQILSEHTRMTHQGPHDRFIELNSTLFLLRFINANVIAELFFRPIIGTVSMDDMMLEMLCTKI
# DAX1 inh-2 – DAX1 (NR0B1) inhibitors on StAR promoter, primary screen, cell-based, luminescence, SF-1 (NR5A1), full-length DAX-1 | HEK293T StAR-luciferase reporter, SF-1/DAX-1 repression relief | inhibition, % at 6.8 µM | 370,000 compounds, 1.1% hits | AID 652010, 2013;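 active = inhibition above the mean over all tested compounds plus 3 SD, cut at about 3.6% in these data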;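 also: 0% = DAX-1 cells with DMSO and 100% = cells lacking DAX-1 with DMSO; higher inhibition means more luminescence from relief of DAX-1 repression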
# hcDAF12 agonist – H. contortus DAF-12 nuclear receptor activators, primary screen, cell-based, luminescence, HEK293, lit1-tk-luc reporter; HEK293 hcDAF-12 lit1-tk-luc reporter; 0% DMSO, 100% Δ7-dafachronic acid; activation, % at 6.8 µM; 370,000 compounds, 1.4% hits; AID 652067, 2013;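 active = activation above the mean of all tested compounds plus 3 SD, cut at about 5.5% in these data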;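 also: 100% = response to 3 µM Δ7-dafachronic acid high control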
# hgDAF12 agonist – H. glycines DAF-12 receptor agonists, primary screen, cell-based, luminescence, HEK293, GAL4 fusion, UAS-luciferase. Nuclear hormone receptor DAF-12 (Heterodera glycines), GAL4 fusion. HEK293 GAL4-hgDAF12 UAS-luciferase reporter, agonist luminescence; normalized to butyrate control. activation, % at 6.8 µM. 370,000 compounds, 1.8% hits. AID 687014, 2013;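 active = activation above a cutoff set at the mean of all screened compounds plus 3 SD, cut at about 10% in these data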;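 also: 0% = DMSO wells and 100% = sodium butyrate wells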
# An asterisk follows results filed as active; · = no result given. Shown are actives, neighbours in structure and some others; about 4.1% of the full set was active somewhere.
SMILES,ssDAF12 agonist,DAX1 inh-1,DAX1 inh-2,hcDAF12 agonist,hgDAF12 agonist
COCCNC(=O)COC(=O)C1=Cc2ccccc2OC1,0,4.7*,0,0,-2
O=C(CNS(=O)(=O)c1ccc(F)cc1)Nc1ccccc1,-1,1,0,2,-2
COC(=O)[C@]12C[C@H](CC(=O)N3CCC(c4ccccc4)CC3)C(=O)N(Cc3ccccc3)C1=C[C@H](C1CCCC1)O[C@@H]2C,0,·,1,0,0
COC(=O)c1ccc(NC(=O)C(=O)c2c[nH]c3ccccc23)cc1,1.8*,1,0,6.3*,4
Cc1ccc(C2=N/C(=C/N3CCOCC3)C(=O)O2)cc1,-1,-1,2,1,8
COc1cccc(NC(=O)C2CCCN2C(=O)NC2CCC(C)CC2)c1 (stereo not given),-1,·,0,-2,6
O=C(CCCCCNC(=O)N1CCn2c1nc1ccccc12)N[C@@H](Cc1ccccc1)C(=O)O,0,4.5*,1,0,2
COc1cc(C2CC=C(C(=O)O)C(c3ccccc3F)N2S(=O)(=O)c2ccc(C)cc2)cc(OC)c1OC (stereo not given),-2,·,-1,-1,3
O=C(CCc1nc2ccccc2c(=O)[nH]1)NCc1ccco1,-1,5.4*,1,1,-4
CCOC(=O)[C@]12CCCC=C1N(CCCOC)C(=O)[C@@H]2CC(=O)N1CCN(C(=O)c2ccco2)CC1,-1,·,-1,1,0
COc1cccc(CN(C)C(=O)Cc2c[nH]c3ccccc23)c1,1,0,1,6.1*,7
COc1ccc(C(=O)OCCN2CCN(C3CN(Cc4cn(Cc5cccc(F)c5)nn4)S(=O)(=O)C3)CC2)cc1OC (stereo not given),-2,·,-2,-3,1
COc1ccc(N=Cc2nc(-c3ccccc3)oc2OC(C)=O)cc1,-1,0,1,0,-1
Cc1ccc(CNc2ccc3c(c2)ncn3C(C)C)cc1,-1,6.2*,2,1,7
C[C@@H]1ON(C)[C@H]2C[C@H]3c4[nH]c5c(-c6ccccc6F)cccc5c4CCN3C[C@@H]12,-1,·,-1,-2,2
COC(=O)[C@]12C[C@H](CC(=O)NCc3ccc(OC)c(OC)c3)C(=O)N(Cc3ccc4c(c3)OCO4)C1=C[C@H](C(C)C)O[C@@H]2C1CC1,-1,·,0,1,0
O=C1NCCN/C1=C\C(=O)c1ccc(Br)cc1,0,·,2,4,11*
O=C(CCNc1ccccc1)c1ccc2c(c1)OCO2,1,4.8*,3,4,11*
COc1ccc(C2O[C@@H](C)[C@@H]3C(=O)N4CCc5c([nH]c6ccccc56)[C@@H]4C[C@@H]3N2C)cc1 (stereo not given in full),0,·,1,1,0
S=C(Nc1ccc2c(c1)OCO2)N1CCN(Cc2ccco2)CC1,0,1,3,2,11*
CCC(NC(=O)CCCN1C(=O)COc2ccc(C)cc21)c1ccccc1 (stereo not given),-2,·,-1,-2,-5
NC(=O)C1CCN(C(=O)c2ccc3nc(N4CCCCC4)sc3c2)CC1,0,5.2*,1,1,7
CCCOc1ccc(-c2cc(C(C)=O)c3n(c2=O)CCC3)cc1,-2,·,-1,-4,-3
O=C(Nc1cccc(-c2ccc(N3CCOCC3)nn2)c1)c1ccc(Cl)cc1,-1,0,3,0,4
COc1cccc(Cn2cc(COC(=O)NCCc3c[nH]c4ccccc34)nn2)c1,-1,·,-1,-1,-2
SMILES,ssDAF12 agonist,DAX1 inh-1,DAX1 inh-2,hcDAF12 agonist,hgDAF12 agonist
CCOC(=O)C1=C(N)n2c(s/c(=C/c3ccco3)c2=O)=C(C(=O)OC)C1c1ccco1 (stereo not given),-1,2,-2,-1,1
CC(C)NC(=S)NC(=O)c1ccc(Cl)cc1Cl,0,-1,1,5.7*,4
CC(C)(C)Nc1nc(NCc2cccnc2)nc(N2CCOCC2)n1,-1,5.9*,1,-1,-1
Cn1c(=O)n(C)c2cc(NC(=O)CSc3nc4ccccc4c(=O)[nH]3)ccc21,-1,4.7*,0,1,0
O=C(NC(Cc1c[nH]c2ccccc12)C(=O)N/N=C/c1cccc2ccccc12)c1cccs1 (stereo not given),-1,0,-1,-2,0
Cc1ccc(/C=N/N2CCOCC2)s1,-1,5.6*,2,2,0
COc1cccc(N2CCN(CC(=O)NCc3ccccc3C)CC2)c1,-1,·,-1,0,0
CCc1ccccc1NC(=O)c1cc(-c2cccc(O)c2)on1,-1,2,1,-2,11*
O=C(COc1ccccc1)Nc1nc2cc3c(cc2s1)OCO3,0,0,3,6.1*,5
Cc1nnc(SCc2cnc(-c3ccc(C(C)C)cc3)s2)n1C,1.5*,-3,2,6.0*,12*
Fc1ccccc1/C=N/Nc1ncnc2nc[nH]c12,-1,2,3.8*,-1,1
CCCCNC(=O)CSc1nc2ccsc2c(=O)n1CCCC(=O)NCCc1ccc(S(N)(=O)=O)cc1,-2,6.1*,1,0,3
CCOc1ccc(NC(=O)c2cccc(NC(=O)c3ccccc3)c2)cc1,-1,-3,0,-1,1
O=C(CSC1CC(=O)N(CCc2ccccc2)C1=O)Nc1cccc(Cl)c1 (stereo not given),-2,0,0,1,0
Cc1ccc(/C=N/Nc2ncnc3nc[nH]c23)cc1,-1,5.6*,1,-1,9
CCc1cc(=O)oc2cc(OC(C)C(=O)NCC3CCC(C(=O)O)CC3)c(Cl)cc12 (stereo not given),-1,5.9*,2,1,2
Cc1ccc(N/C=C/C(=O)c2ccc(C)cc2)cc1,0,3,3,2,13*
COC(=O)[C@]12C[C@H](CC(=O)NCc3ccc(C)o3)C(=O)N(CCc3ccc(OC)c(OC)c3)C1=C[C@H](C1CCCC1)O[C@@H]2C,-1,·,0,1,2
Cn1nc(-c2ccc(Cl)cc2)c2cc(C(=O)NCC3CCCO3)sc21 (stereo not given),0,-1,0,1,-1
CCOC(=O)N1CCN(C(=O)C[C@@H]2C(=O)N(Cc3ccc(OC)cc3)C3=CCN(C(=O)OC(C)(C)C)C[C@]32C(=O)OCC)CC1,-2,·,1,-1,-3
Cc1cc(C(=O)NN)c(C)o1,-1,6.2*,1,1,5
CCCCSc1nnc2c(n1)[nH]c1ccccc12,0,1,1,0,7
Cc1nc2sc(C(=O)c3ccccc3)c(N)c2c(C)c1C,-1,1,-1,0,6
CC(=O)Nc1ccc(N2C(=O)CC(Sc3nc4ccccc4s3)C2=O)cc1 (stereo not given),3.9*,1,0,1,-1
CSc1ccccc1OCc1cc(C(=O)NC(C)Cc2cccc(C)n2)no1 (stereo not given),-2,-1,-2,-4,-2
